Source: PubChem BioAssay (NCATS)
“And” between values parts separate entries of the source, which are not always exact repeats. Equal entries are not always repeated. For part of these data: Potency and affinity values are given separately. The source made the active and inactive calls.

Assays:
[1] = Ebola virus entry assay, green fluorescence channel
[2] = Ebola virus entry assay, blue channel fluorescence
[3] = Ebola virus entry assay, green fluorescence channel; remark: listed apart in the source
[4] = Ebola virus entry assay, ratio channel readout
[5] = Ebola virus entry assay, blue channel fluorescence; remark: listed apart in the source
[6] = Ebola virus entry assay, ratio channel
[7] = Ebola virus entry assay, reporter ratio channel; AC50: Channel type: primary unless noted; outcome: Channel type: primary unless noted
[8] = Ebola virus entry assay, blue channel (ratio component)
[9] = Ebola virus entry reporter assay, green channel fluorescence
Wherever efficacy is given: 0% is about no effect.

CN(C)c1cc(NC(=O)CNC(C)(C)C)c(O)c2c1C[C@@H]1C[C@H]3[C@H](N(C)C)C(=O)C(C(N)=O)=C(O)[C@@]3(O)C(=O)C1=C2O
inactive: efficacy [1] 47.7% | outcome [2] | outcome [3] | outcome [4]
active: AC50 [5] 8.91 µM | AC50 [6] 8.91 µM | AC50 [7] 8.91 µM

CNCCCN1c2ccccc2CCc2ccccc21
inactive: efficacy [1] 91.8% | outcome [2] | outcome [3] | outcome [4]
active: AC50 [5] 10 µM | AC50 [6] 7.94 µM | AC50 [7] 7.94 µM

COC(=O)Nc1nc2ccc(C(=O)c3ccccc3)cc2[nH]1
active: AC50 [2] 5.62 µM | AC50 [5] 1.41 µM | AC50 [6] 1.26 µM | AC50 [7] 1.26 µM
inactive: efficacy [1] 81.3% | outcome [3] | outcome [4] | outcome [8]

CC[C@]1(O)C[C@@H]2CN(CCc3c([nH]c4ccccc34)[C@@](C(=O)OC)(c3cc4c(cc3OC)N(C)[C@H]3[C@@](O)(C(=O)OC)[C@H](OC(C)=O)[C@]5(CC)C=CCN6CC[C@]43[C@@H]65)C2)C1
active: AC50 [2] 0.0009 µM | AC50 [5] 0.794 µM | AC50 [6] 1 µM and 891 nM | AC50 [7] 1 µM and 891 nM
inactive: efficacy [1] -50.1% and 54.6% | outcome [3] | outcome [4]

CN1CCN(C(c2ccccc2)c2ccccc2)CC1
inactive: efficacy [1] 84.8% | outcome [2] | outcome [3] | outcome [4] | outcome [9]
active: AC50 [5] 28.2 µM | AC50 [6] 22.4 µM | AC50 [7] 22.4 µM

CN(C)CCC=C1c2ccccc2CCc2ccccc21
inactive: efficacy [1] 121% | outcome [3] | outcome [4] | outcome [9]
active: AC50 [2] 11.2 µM | AC50 [5] 8.91 µM | AC50 [6] 7.94 µM | AC50 [7] 7.94 µM

CN(C)CCCN1c2ccccc2CCc2ccc(Cl)cc21
active: AC50 [2] 7.94 µM | AC50 [4] 6.31 µM | AC50 [5] 3.16 µM | AC50 [6] 3.16 µM
inactive: efficacy [1] -191% | outcome [3] | outcome [7] inactive [Channel type: confirmation]

CN(C)CCC[C@@]1(c2ccc(F)cc2)OCc2cc(C#N)ccc21
inactive: efficacy [1] 55% | outcome [2] | outcome [3] | outcome [4] | outcome [6] | outcome [9]
active: AC50 [5] 39.8 µM | AC50 [7] 39.8 µM

CCCN(CCc1cccs1)[C@H]1CCc2c(O)cccc2C1
active: AC50 [5] 25.1 µM | AC50 [6] 25.1 µM | AC50 [7] 25.1 µM
inactive: efficacy [1] -47.6% | outcome [2] | outcome [3] | outcome [4]

CC(CN(C)C)CN1c2ccccc2CCc2ccccc21 (stereo not drawn)
active: AC50 [4] 14.1 µM | AC50 [5] 7.94 µM | AC50 [6] 6.31 µM | AC50 [7] 6.31 µM
inactive: efficacy [1] 31.5% | outcome [2] | outcome [3]

CCCNCC(O)COc1ccccc1C(=O)CCc1ccccc1 (stereo not drawn)
active: AC50 [2] 11.2 µM | AC50 [4] 8.92 µM | AC50 [5] 8.91 µM | AC50 [6] 7.94 µM
inactive: efficacy [1] 86.9% | outcome [3] | outcome [7] inactive [Channel type: confirmation] | outcome [8]

CCC(COC(=O)c1cc(OC)c(OC)c(OC)c1)(c1ccccc1)N(C)C (stereo not drawn)
active: AC50 [6] 17.8 µM | AC50 [7] 17.8 µM
inactive: efficacy [1] 72.4% | outcome [2] | outcome [3] | outcome [4] | outcome [5] | outcome [8] | outcome [9]

CN1CCC(=C2c3ccccc3C=Cc3ccccc32)CC1
active: AC50 [5] 11.2 µM | AC50 [6] 10 µM | AC50 [7] 10 µM
inactive: efficacy [1] 67.2% | outcome [2] | outcome [3] | outcome [4] | outcome [9]

CS(=O)(=O)CCNCc1ccc(-c2ccc3ncnc(Nc4ccc(OCc5cccc(F)c5)c(Cl)c4)c3c2)o1
inactive: efficacy [1] 108% | outcome [2] | outcome [3] | outcome [4]
active: AC50 [5] 3.55 µM | AC50 [6] 3.98 µM | AC50 [7] 3.98 µM

COCCCOc1cc(C[C@@H](C[C@H](N)[C@@H](O)C[C@H](C(=O)NCC(C)(C)C(N)=O)C(C)C)C(C)C)ccc1OC
inactive: efficacy [1] 31.8% | outcome [2] | outcome [3] | outcome [4] | outcome [5] | outcome [6] | outcome [7] | outcome [8] | outcome [9]

CN1CCN(CCCN2c3ccccc3Sc3ccc(Cl)cc32)CC1
inactive: efficacy [1] -144% | outcome [2] | outcome [3] | outcome [4]
active: AC50 [5] 7.08 µM | AC50 [6] 3.98 µM | AC50 [7] 3.98 µM

COC(=O)C1=C(C)NC(C)=C(C(=O)OCCN(C)Cc2ccccc2)C1c1cccc([N+](=O)[O-])c1 (stereo not drawn)
active: AC50 [5] 12.6 µM | AC50 [6] 10 µM | AC50 [7] 10 µM
inactive: efficacy [1] -75% | outcome [2] | outcome [3] | outcome [4] | outcome [9]

CCN(CC)CCOC(=O)C1(C2CCCCC2)CCCCC1
inactive: efficacy [1] 45% | outcome [2] | outcome [3] | outcome [4] | outcome [9]
active: AC50 [5] 12.6 µM | AC50 [6] 10 µM | AC50 [7] 10 µM
